Sampled rows, rich in hits. Any-hit rate of the full collection: about 7.5%.
RORg inh: ROR gamma (mouse) transcription inhibition. Potency, µM (top dose mostly 53.6 µM), hits mostly inhibitors. P51450. Drosophila S2 Gal4-RORgamma UAS-luciferase reporter, 20 h. 310,000 compounds, 5.4% hits. AID 2551; also: nearly all actives have a fitted effect of over 60% in size
Target sequence (P51450 whole entry, looked up, the tested form may be a part): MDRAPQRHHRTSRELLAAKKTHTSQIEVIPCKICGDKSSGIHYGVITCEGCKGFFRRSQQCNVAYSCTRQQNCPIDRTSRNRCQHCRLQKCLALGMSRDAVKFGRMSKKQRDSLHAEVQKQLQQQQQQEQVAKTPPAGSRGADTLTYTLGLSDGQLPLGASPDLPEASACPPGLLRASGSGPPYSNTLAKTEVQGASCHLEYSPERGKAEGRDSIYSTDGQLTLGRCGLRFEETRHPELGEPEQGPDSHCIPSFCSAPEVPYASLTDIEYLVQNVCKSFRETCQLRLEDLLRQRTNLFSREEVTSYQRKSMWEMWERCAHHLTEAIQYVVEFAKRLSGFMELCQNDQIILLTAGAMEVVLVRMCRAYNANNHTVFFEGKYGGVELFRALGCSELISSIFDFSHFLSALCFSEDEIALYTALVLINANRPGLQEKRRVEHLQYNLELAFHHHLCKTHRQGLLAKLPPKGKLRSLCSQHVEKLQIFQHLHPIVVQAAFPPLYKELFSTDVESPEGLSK
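Drosophila Schneider cells stably carrying a metallothionein-driven Gal4 DBD–ROR gamma fusion and a UAS-Photinus luciferase reporter were exposed to compound for 1 hr, then induced with copper sulfate (700 uM final) for 20 hr at ambient temperature before luminescence reading.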
B2AR arrestin: recruits beta-arrestin to the human beta2-adrenergic receptor; P07550; beta-arrestin recruitment to beta2AR, cell-based reporter; Potency, µM (titrated, usually from 46.1 µM), most hits filed as activators; 330,000 compounds, 0.02% hits; AID 492947; also: nearly all actives have a fitted effect of over 65% in size
TSHR antag: antagonists of human thyroid stimulating hormone receptor; P16473; 330,000 compounds, 0.2% hits; TSHR-expressing cells, TSH-stimulated cAMP HTRF, 2 h; stronger effect = lower value; activity change, negative = inhibition, % at 11.5 µM;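 active = activity change below a set negative limit, meaning inhibition stronger than a set level, cut at about -70% in these data; inconclusive = activity change between two set negative limits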
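Antagonism was scored as loss of TSH-driven cAMP in TSHR cells, stimulated with 4nM TSH (EC80) for 2 hours at 37 deg C and detected by homogeneous HTRF competition immunoassay.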
ELG1 DNA repair: inhibitors of ELG1-dependent DNA repair in HEK293T cells | HEK293T ELG1-luciferase reporter, luminescence, 16 h; DNA damage induced by 5-fluorouridine | Potency, µM (titrated, usually from 46.1 µM), hits mostly inhibitors | 330,000 compounds, 2.3% hits | AID 504467; also: nearly all actives have a fitted effect of over 55% in size
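Cells (2,000 per well) received 5-fluorouridine plus test compound or DMSO and were incubated 16 hr at 37 °C, 5% CO2. Luciferase activity was read by luminescence 30 min after ONE-Glo addition; signal suppression marked inhibition of damage-induced ELG1 function.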
VP16 counter: counter-screen for ROR gamma inhibitors: Gal4-VP16 reporter; 310,000 compounds, 3.5% hits; AID 2546; Potency, µM (titrated, usually from 53.6 µM), usual class: inhibitors; Drosophila S2 Gal4-VP16 UAS-luciferase, luminescence, 20 h;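 also: Gal4-VP16 expression switched on by copper sulfate through the metallothionein promoter; nearly all actives have a fitted effect of over 50% in size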
Large screens that a line does not name were inactive. Unless noted, calls follow the shape of the dose curve; as a rule, active = well fitted curve in the direction sought with a large enough effect; inconclusive = small, poorly fitted or top-dose-only effect, or another doubt; inactive = no such curve, though single readings can be large; an effect the other way counts as inactive or inconclusive.

O=C(Cc1ccccc1)Nc1nc2ccc(Cl)cc2c2nc(-c3ccco3)nn12	none (no result: B2AR arrestin, TSHR antag, ELG1 DNA repair)
CCOC(=O)c1c(C)nc2sc3c(=O)n(-c4ccc(C(C)=O)cc4)cnc3c2c1-c1ccc(Cl)cc1	ELG1 DNA repair 20.6µM
N[C@@H]1CCN(O)C1=O	none (no result: B2AR arrestin, TSHR antag, ELG1 DNA repair)
COc1cc(/C=N/n2c(C3CCCCC3)n[nH]c2=S)cc(Br)c1O	none
Cc1ccsc1C(=O)N1CCN(C(=O)c2ccco2)CC1	none (no result: RORg inh, VP16 counter)
CCCc1[nH]n(-c2nc3ccccc3s2)c(=O)c1C=NCCCN(CC)CC	RORg inh 20µM, ELG1 DNA repair inconclusive
CC(Sc1nc(N)cc(=O)[nH]1)C(=O)Nc1sc2c(c1C#N)CCCC2 (centres undefined)	ELG1 DNA repair 8.2µM
Cc1nn2c(NCCCN(C)C)c3c(nc2c1-c1ccccc1)CCC3	RORg inh 11.2µM
CC1=CC(=O)C2=C(C)CC[C@@H]3[C@@H](OC(=O)[C@H]3C)[C@H]12	none (no result: B2AR arrestin, TSHR antag, ELG1 DNA repair)
O=C(COc1ccccc1Cl)Nc1ccc(S(=O)(=O)Nc2ccccn2)cc1	none
CCNC(=O)c1cccc(S(=O)(=O)N2CCCCCC2)c1	none
CCN1c2ccccc2-c2nc3ccccc3n2C1c1ccccn1 (centres undefined)	RORg inh 8.9µM
Cc1nn(C(C)C)c(C)c1CN1CCN(Cc2ccsc2)C(CCO)C1 (centres undefined)	none
O=C1c2ccccc2CN2C(=O)c3ccccc3CN12	none
Cc1ccc(/C=C/C(=O)OCC(=O)c2ccc3c(c2)NC(=O)CO3)o1	ELG1 DNA repair 12µM (no result: RORg inh, VP16 counter)
COc1ccccc1NC(=S)NNC(=O)c1nn(C)cc1Cl	RORg inh 10µM, VP16 counter inconclusive
C=CCNC(=S)Nc1cccc2ccccc12	none
COC(=O)[C@H](Cc1ccccc1)NC(=O)[C@H]1C[C@@H]1[C@H](NC(=O)OCc1ccccc1)c1ccccc1	none (no result: B2AR arrestin, TSHR antag, ELG1 DNA repair)
CC1=CC(C)(C)Nc2ccc(C)cc21	none
CCc1cc2c(=O)n(Cc3ccco3)c(SCC(=O)N(C)C3CCS(=O)(=O)C3)nc2s1 (centres undefined)	RORg inh 10µM, VP16 counter inconclusive
C=C1C(=O)O[C@H]2[C@H]1[C@@H](O)CC(=C)[C@@H]1CC(=O)[C@@H](C)[C@H]21	RORg inh 13µM, VP16 counter inconclusive
CCC(C)NC(=O)CN1C(=O)CSc2ccc(S(=O)(=O)N3CCCC3)cc21 (centres undefined)	TSHR antag -125
N=C1/C(=C/c2cccn2Cc2ccc(F)cc2)C(=O)N=C2SC=CN12	RORg inh 10µM
COc1cc(SC)ccc1C(=O)Nc1ccc2c(c1)OCCO2	RORg inh 11µM, ELG1 DNA repair inconclusive, VP16 counter inconclusive
O=C1NC2(CCSC2)C(=O)N1CC(=O)N(Cc1ccccc1)C1CCS(=O)(=O)C1 (centres undefined)	none
NNc1nc(-c2ccccc2)cc(-c2ccccc2O)n1	RORg inh 7.08µM, VP16 counter 12.6µM
C[C@@H]1O[C@H]2C3=C(C(=O)[C@H]4O[C@@H]4[C@H]3O)[C@@H]1[C@@H]1[C@@H](C)OC=C3[C@H](O)[C@H]4O[C@@H]4/C(=N\OCc4ccccc4)[C@]312	none (no result: B2AR arrestin, TSHR antag, ELG1 DNA repair)
O=S(=O)(/N=C/c1ccccc1O)c1cccs1	none
CN(C)c1ccc(/C=C/c2nc3ccccc3s2)cc1	RORg inh 0.32µM, VP16 counter 4µM
CC1(C)CC2CC(C)(CN2S(=O)(=O)c2ccc(C(=O)Nc3cccc(S(=O)(=O)N4CCOCC4)c3)cc2)C1 (centres undefined)	RORg inh inconclusive, ELG1 DNA repair inconclusive, VP16 counter 0.5µM
CCOC(=O)CSc1nc2sc3c(c2c(=O)[nH]1)CC(C)(CC)OC3 (centres undefined)	none
BrC(=C\c1ccccc1)/C=N/Nc1nc2ccccc2[nH]1	RORg inh 3.2µM, ELG1 DNA repair inconclusive, VP16 counter 5µM
Cc1cccc(OCC(=O)Nc2cc(NC(=O)COc3cccc(C)c3C)cc(C(=O)O)c2)c1C	ELG1 DNA repair inconclusive (no result: RORg inh, VP16 counter)
C[C@H](NC(=O)c1nc[nH]c1C(=O)N[C@@H](CCCCNC(=O)OC(C)(C)C)C(=O)OC(C)(C)C)C(=O)OC(C)(C)C	RORg inh inconclusive, ELG1 DNA repair inconclusive, VP16 counter 13µM
Cc1ccc(C(=O)Nc2ccc3c(c2)OCO3)cc1	RORg inh inconclusive, ELG1 DNA repair inconclusive
N#C/C(=C/c1ccc(-c2ccccc2)o1)c1nc(-c2cccs2)cs1	RORg inh inconclusive, ELG1 DNA repair inconclusive, VP16 counter 0.1µM
Cc1c([N+](=O)[O-])c(C(=O)NC2CCCCC2)nn1C	none
Cc1cccc(NC(=S)N2CCCCC2c2cccnc2)c1C (centres undefined)	none
CC(=O)Nc1ccc2nc(SCC(=O)N3CCOCC3)sc2c1	none

Screening results (PubChem)
